Test results: PubChem BioAssay AID1159580 (chemical genetic matrix, 2015)
“And” between values parts separate entries of the source, which are not always exact repeats. Equal values may be shown once. In all, about 5,500 compounds went through this assay and about 2,000 (36%) were called active. Not shown: some 18% with an inconclusive outcome. No stated cut-off is given here; in the data, active means normalized growth mostly below about 0.91 (no sharp cut-off); inconclusive means no clear call, values can overlap the other calls; inactive means mostly above about 0.92. Some of the results follow.

Experiment: chemical genetic growth profiling, strain panel (AID 1159580);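 further: tested at 20 µM; growth read once vehicle control cultures reached saturation at 30 °C; 1 = growth at the plate median or of vehicle wells; lower values mean less growth of the strain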
Conditions: S. cerevisiae deletion strains, growth OD

Measured: normalized growth

C=C(C)c1cc2cc(C(C)=O)c(O)cc2o1
active: locus YBR229C, strain ROT2, active compounds read low 0.91 | locus YDL185W, strain tfp1, active compounds read low 0.895 | locus YDL192W, strain arf1, active compounds read low 0.893 | locus YDR101C, strain arx1, active compounds read low 0.873 | locus YDR195W, strain ref2 1.2 [resistant] | locus YDR392W, strain spt3, active compounds read low 0.672 | locus YER110C, active compounds read low 0.894 | locus YER155C, strain BEM2 (second series), active compounds read low 0.615 | locus YGL086W, strain mad1, active compounds read low 0.928 | locus YGL240W, strain doc1, active compounds read low 0.829 | locus YHR094C, strain hxt1, active compounds read low 0.917 | locus YHR200W, strain rpn10, active compounds read low 0.883 | locus YJL168C, strain set2, active compounds read low 0.929
inactive: locus YAL013W, strain DEP1, active compounds read low 0.948 | locus YAL021C, strain ccr4, active compounds read low 0.981 | locus YAL026C, strain drs2, active compounds read low 0.985 | locus YAL030W, strain snc1, active compounds read low 0.974 | locus YBL061C, strain skt5, active compounds read low 0.97 | locus YBR009C, strain hhf1, active compounds read low 0.927 | locus YBR021W, strain FUR4, active compounds read low 1.11 | locus YBR023C, strain chs3, active compounds read low 0.94 | locus YBR171W, strain sec66, active compounds read low 0.952 | locus YBR231C, strain swc5, active compounds read low 0.961 | locus YBR279W, strain paf1, active compounds read low 0.966 | locus YCL011C, strain gbp2, active compounds read low 0.943 | locus YCL016C, strain dcc1, active compounds read low 0.921 | locus YCL029C, strain bik1, active compounds read low 0.961 | locus YCL069W, strain vba3, active compounds read low 0.964 | locus YCR088W, strain abp1, active compounds read low 0.965 | locus YDL005C, strain med2, active compounds read low 0.991 | locus YDL035C, strain GPR1, active compounds read low 0.93 | locus YDL040C, strain nat1, active compounds read low 0.974 | locus YDL074C, strain BRE1, active compounds read low 0.924 | locus YDL101C, strain DUN1, active compounds read low 0.959 | locus YDR001C, strain nth1, active compounds read low 0.972 | locus YDR069C, strain doa4, active compounds read low 0.998 | locus YDR137W, strain rgp1, active compounds read low 0.854 | locus YDR150W, strain NUM1, active compounds read low 0.965 | locus YDR159W, strain sac3, active compounds read low 0.992 | locus YDR162C, strain NBP2, active compounds read low 0.926 | locus YDR297W, strain sur2, active compounds read low 0.991 | locus YDR318W, strain mcm21, active compounds read low 0.928 | locus YDR334W, strain swr1, active compounds read low 0.983 | locus YDR335W, strain msn5, active compounds read low 0.965 | locus YDR388W, active compounds read low 0.947 | locus YDR502C, strain sam2, active compounds read low 0.968 | locus YEL003W, strain gim4, active compounds read low 0.973 | locus YEL037C, strain rad23, active compounds read low 0.979 | locus YEL061C, strain CIN8 (second series), active compounds read low 0.958 | locus YEL061C, strain CIN8, active compounds read low 0.94 | locus YER015W, strain faa2, active compounds read low 0.958 | locus YER016W, strain bim1, active compounds read low 0.975 | locus YER111C, strain swi4, active compounds read low 0.97 | locus YER155C, strain BEM2, active compounds read low 0.967 | locus YER167W, strain BCK2, active compounds read low 0.904 | locus YFR010W, strain ubp6, active compounds read low 1 | locus YGL078C, strain dbp3, active compounds read low 0.962 | locus YGL167C, strain pmr1, active compounds read low 0.956 | locus YGL173C, strain kem1, active compounds read low 0.971 | locus YGL227W, strain vid30, active compounds read low 0.967 | locus YGL248W, strain PDE1, active compounds read low 0.967 | locus YGL253W, strain hxk2, active compounds read low 0.977 | locus YGR135W, strain pre9, active compounds read low 0.971 | locus YGR252W, strain gcn5, active compounds read low 0.916 | locus YHR013C, strain ard1, active compounds read low 0.94 | locus YHR027C, strain rpn1, active compounds read low 0.992 | locus YHR030C, strain SLT2, active compounds read low 0.954 and 0.925 | locus YHR079C, strain IRE1 (second series), active compounds read low 0.93 | locus YHR079C, strain IRE1, active compounds read low 0.909 | locus YHR129C, strain ARP1, active compounds read low 0.953 | locus YHR142W, strain chs7, active compounds read low 0.907 | locus YIL066C, strain RNR3, active compounds read low 0.919 | locus YIL073C, strain SPO22, active compounds read low 0.899 | locus YIL125W, strain kgd1, active compounds read low 0.934 | locus YIR030C, strain dcg1, active compounds read low 0.929 | locus YJL092W, strain hpr5, active compounds read low 0.973 | locus YJL095W, strain BCK1 (second series), active compounds read low 0.974 | locus YJL095W, strain BCK1, active compounds read low 0.95 and 0.932 | locus YJL115W, strain asf1, active compounds read low 0.983 | locus YJL129C, strain trk1, active compounds read low 0.926 | locus YJL134W, strain LCB3, active compounds read low 0.951 | locus YJL154C, strain vps35, active compounds read low 0.983 | locus YJL164C, strain tpk1, active compounds read low 0.932 | locus YJL166W, strain qcr8, active compounds read low 0.945 | locus YJL187C, strain SWE1 (second series), active compounds read low 0.958
